From PubChem BioAssay come the findings set out here.

Values without a mark were called inactive.

The experiment in a line: E. coli acrAB mutant growth effects, primary screen, E. coli filamentation inducers, strain DRC39, OD650, 24 h (AID 1178).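 Note: growth measured as culture turbidity by optical density at 650 nm; test concentration not given here.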 The settings on record: higher = more signal, called active from +8 up or from −8 down.
With `CC1=C2[C@@H](CCc3ccccc3)OB(O)C[C@@H]2[C@@H]2C(=O)C=CC(=O)[C@@H]2C1`, the z-score was -0.367. On to `[N-]=[N+]=NCc1ccccc1C[C@]1(C(=O)NCCN2CCOCC2)COC(c2ccc(OCCCO)cc2)=N1`, for which the z-score is 0.786. Regarding `COc1ccc(CCNC(=O)[C@@H]2c3ccccc3C(=O)N(Cc3ccccc3)[C@H]2c2ccc(CO)cc2)cc1`, the z-score is 1.62. With `C=CC[C@@]1(C(=O)NCC(O)CO)N=C(c2ccc(OCCCO)cc2)O[C@@H]1c1ccccc1` (some centres not stated), the z-score is 2.08. On to `CO[C@H]1O[C@H](CO)[C@@H](OC(=O)Nc2cccc(F)c2)[C@H](OC(=O)Nc2ccc3c(c2)OCO3)[C@H]1OC(=O)Nc1ccc2c(c1)OCO2`, for which the z-score is 1.49. For `COc1ccc(C#Cc2ccc3c(c2)[C@]2(C(=O)N3)[C@H](c3ccc(OCCO)cc3)N3[C@H](c4ccccc4)[C@H](c4ccccc4)OC(=O)[C@H]3[C@@H]2C(=O)N2CCN(c3ncccn3)CC2)cc1`, the z-score is 0.101.

For the compound `COCC(=C=CC[C@@H](O)c1ccccc1OCCO)C[C@@H](O)c1ccccn1`, the z-score is -0.268. Consider `CCCN1C(=O)[C@@]2(Cc3ccccc3)N=C(c3ccc(OCCCO)cc3)O[C@H]2c2ccccc21`, for which the z-score was 0.248. The value for `NC(=O)NCC#Cc1ccc2c(c1)[C@]1(C(=O)N2)[C@H](c2ccc(OCCO)cc2)N2[C@H](c3ccccc3)[C@H](c3ccccc3)OC(=O)[C@H]2[C@@H]1C(=O)N1CCN(c2ncccn2)CC1` was 0.665; that for `C=CCC(OC(C)=O)[C@@H]1[C@@H](N(Cc2cccc3ccccc23)C(=O)c2ccc(C)cc2)c2cc(OCCCO)ccc2N1C(=O)c1ccc2ccccc2c1` (some centres not stated) was 1.24.

As for `COc1ccc([Si](C)(C)[C@@H]2[C@@H](CC(=O)N(CCO)Cc3ccccc3)O[C@]3(C(=O)N(Cc4ccc(N5CCOC5=O)cc4)c4ccccc43)[C@H]2C)cc1`, the z-score was 1.16. Then `COc1ccccc1CN1C(=O)c2ccccc2[C@](Cc2ccccc2I)(C(=O)NCCN2CCOCC2)[C@@H]1c1ccc(CO)cc1`, with 0.533; and `CN(C)CCCN1C(=O)[C@@]2(Cc3ccccc31)c1ccccc1C(=O)N(Cc1ccccc1)[C@H]2c1ccc(CO)cc1`, with 0.672. Turning to `Cc1ccc(S[C@]2(C(=O)O)CC(=O)N(Cc3ccccc3C(F)(F)F)[C@@H]2c2ccc(CO)cc2)cc1`, the z-score is 0.232. The value for `CCOC(=O)C1=CC[C@@H](c2ccccc2)N(S(=O)(=O)c2ccc(C)cc2)[C@H]1C=C(C)C` was -0.147; that for `COCCOC(=O)N1C(=O)[C@@]2(c3cc(C#CCNC(N)=O)ccc31)[C@H](C(=O)N1CCCCCCC1)[C@H]1C(=O)O[C@H](c3ccccc3)[C@H](c3ccccc3)N1[C@@H]2c1ccc(OCCO)cc1` was -0.0272. On to `CC(C)CNC(=O)[C@@]1(C)c2ccccc2C(=O)N(Cc2ccccc2)[C@H]1c1ccc(CO)cc1`, for which the z-score was 0.165.

Turning to `C=CCC(OC(C)=O)[C@@H]1[C@@H](N(Cc2ccc(-c3ccccc3)cc2)C(=O)c2cccc3ccccc23)c2cc(OCCCO)ccc2N1C(=O)c1ccc2ccccc2n1` (some centres not stated), the z-score is 0.908. The value for `COc1ccc([Si](C)(C)[C@@H]2[C@@H](CCO)O[C@]3(C(=O)N(Cc4ccccc4)c4ccc(N5C(=O)COc6ccccc65)cc43)[C@H]2C)cc1` was -0.141; that for `C=C(COC)/C(=C/C[C@@H](OC(=O)c1ccncc1)c1cccc(OCCO)c1)c1cc(C(=O)OC)ccc1OC` was 0.802; that for `O=C1NC(=O)C2C1C=CC(C(O)c1ccc3c(c1)OCO3)N2Nc1ccc(Cl)cc1Cl` (configuration not stated) was -0.145.

Regarding `[N-]=[N+]=NCc1ccccc1C[C@@]1(C(=O)NCCN2CCOCC2)N=C(c2ccc(OCCCO)cc2)O[C@@H]1c1ccccc1CN=[N+]=[N-]`, the z-score was 0.585. With `C[N+](C)(C)CCCCCCNC(=O)[C@@H]1C[C@@H]2C(=O)NCC(=O)N2[C@@H]1c1ccc(O)cc1`, the z-score is 0.182. The value for `COC(=O)[C@@]1(Cc2ccccc2N=[N+]=[N-])N=C(c2ccc(OCCCO)cc2)O[C@H]1c1ccccc1` was 0.044; that for `COCCOC(=O)N1C(=O)[C@@]2(c3cc(C#Cc4ccc(OC)cc4)ccc31)[C@H](C(=O)N1CCc3cc(OC)c(OC)cc3C1)[C@H]1C(=O)O[C@H](c3ccccc3)[C@H](c3ccccc3)N1[C@@H]2c1ccc(OCCO)cc1` was -0.997. Take `O=C1O[C@H](c2ccccc2)[C@H](c2ccccc2)N2[C@H]1[C@@H](C(=O)N1CCCCCCC1)[C@]1(C(=O)Nc3ccc(C#CCCO)cc31)[C@H]2c1ccc(OCCO)cc1`: the z-score is 0.136. As to `CCCC[C@H]1OB(O)C[C@H]2C1=C(COc1ccccc1)Cn1c(=O)n(-c3ccccc3)c(=O)n12`, the z-score is 0.232.
